Assay outcomes: PubChem, National Center for Advancing Translational Sciences (NCATS)
Most compounds without a hit are left out; they make up all but 9.4% or so of the library.
ELG1 genotoxic – genotoxicity induction in ELG1-luciferase HEK293T cells; HEK293T ELG1-luciferase reporter, luminescence, 16 h; Potency, µM (highest dose often 46 µM), without a hit: at the top dose activity change, positive = activation, actives largely listed as activators; actives 1.3% (n = 330,000); note: % of control where 0% means no effect; nearly all actives have a fitted effect of over 60% in size
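ELG1-luciferase HEK293T cells, 2,000/well; compound pinned in; 16 hr, 37 °C, 5% CO2; ONE-Glo, 30 min RT; luminescence on CCD imager.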
FLuc modulator – counter-screen for miR-21 project: firefly luciferase inhibitors or activators; purified FLuc, Km substrates, luminescence inhibition; Potency, µM (doses to about 57.5 µM), inactives show at the highest dose activity change, negative = inhibition, most hits filed as inhibitors; actives 6.9% (n = 360,000); AID 588342;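 note: plate controls were vehicle for no effect and reference inhibitor for full effect; nearly all actives have a fitted effect of over 55% in size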
Target sequence (P08659 whole entry, looked up): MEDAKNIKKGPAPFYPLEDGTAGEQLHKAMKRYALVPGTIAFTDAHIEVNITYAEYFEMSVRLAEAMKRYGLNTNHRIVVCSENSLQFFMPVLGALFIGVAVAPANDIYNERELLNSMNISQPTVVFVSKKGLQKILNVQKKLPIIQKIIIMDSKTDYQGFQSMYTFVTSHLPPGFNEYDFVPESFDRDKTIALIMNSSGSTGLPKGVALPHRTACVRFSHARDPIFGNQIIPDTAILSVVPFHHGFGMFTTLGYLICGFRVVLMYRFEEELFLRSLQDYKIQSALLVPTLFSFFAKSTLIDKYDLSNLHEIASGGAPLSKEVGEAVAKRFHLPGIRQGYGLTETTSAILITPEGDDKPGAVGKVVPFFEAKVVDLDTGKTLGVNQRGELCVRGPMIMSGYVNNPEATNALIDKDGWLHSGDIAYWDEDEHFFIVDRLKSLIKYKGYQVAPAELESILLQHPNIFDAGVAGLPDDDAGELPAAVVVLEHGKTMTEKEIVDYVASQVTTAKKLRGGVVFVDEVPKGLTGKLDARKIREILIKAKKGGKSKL
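Purified P. pyralis luciferase, 10 nM final, with Km-level 10 uM D-luciferin and 10 uM ATP in 50 mM Tris acetate pH 7.5, 10 mM Mg acetate, 0.01% Tween-20, 0.05% BSA; 6-point qHTS titration about 60 µM downward; luminescence read.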
SMN2 splice up – enhancers of SMN2 splice variant expression. HEK293 SMN2-luciferase splicing reporter, luminescence, 30-36 h. Potency, µM (doses to about 46.1 µM), without a hit: at the top dose activity change, positive = activation, actives largely listed as activators. actives 2.8% (n = 210,000). AID 1458; note: % of control where 0% means no effect; nearly all actives have a fitted effect of over 55% in size
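HEK293 cells carry an SMN2 […]–luciferase reporter in which exon 7 inclusion puts luciferase in frame. Cells were plated 10-12 h before compound addition, then incubated 30-36 h at 37C. ONE-Glo luminescence was read; sodium butyrate at 4.5 mM final served as control.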
NPC1 prom act – activates the NPC1 promoter; actives 2.4% (n = 320,000); Potency, µM (highest dose often 9.22 µM), without a hit: at the highest dose activation, usual class: activators; Huh7 NPC1 promoter luciferase reporter, 24 h; note: % of control where 0% means no effect; nearly all actives have a fitted effect of over 60% in size
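NPC1 promoter–luciferase Huh7 cells; 24 h compound; luminescence.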
ELG1 DNA repair – blocks ELG1-dependent DNA repair in HEK293T cells | HEK293T ELG1-luciferase reporter, luminescence, 16 h; DNA damage induced by 5-fluorouridine | Potency, µM (top dose mostly 46.1 µM), inactives show top-dose activity change, negative = inhibition, hits mostly inhibitors | actives 2.3% (n = 330,000) | AID 504467; note: % is set by controls: 0 for no effect and ±100 for the full control effect; nearly all actives have a fitted effect of over 55% in size
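Quantitative HTS, concentration-response format. 2,000 cells/well co-treated with 5-fluorouridine and compound, 16 hr in 5% CO2 at 37 °C; ONE-Glo luminescence read after 30 min.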
Rab9 promoter act – Rab9 promoter activation; AID 485297; Potency, µM (titrated, usually from 9.22 µM), for inactives: at the highest dose activation, negative = inhibition, actives largely listed as activators; Huh7 Rab9 promoter-luciferase reporter, luminescence, 24 h; actives 2.8% (n = 320,000); note: % of control where 0% means no effect; nearly all actives have a fitted effect of over 60% in size
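Stable Rab9-luc Huh7, 1500 cells/well, 2 h settle; cmpd in DMSO, 24 h, 37 °C/5% CO2; luciferase reagent 10 min RT; luminescence.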
* hit, by the source's call; ? = inconclusive; nt = no result given; [ ] = dose if it differs, or a comment. Calls come from the whole dose curve; as a rule, active = well fitted curve in the direction sought with a large enough effect; inconclusive = small, poorly fitted or top-dose-only effect, or another doubt; inactive = no such curve, though single readings can be large; an effect the other way counts as inactive or inconclusive. Potency is the fitted concentration of half-maximal effect.

SMILES | ELG1 genotoxic | FLuc modulator | SMN2 splice up | NPC1 prom act | ELG1 DNA repair | Rab9 promoter act
CCCNc1nc(Nc2ccc(C)c(Cl)c2)c2cnn(C)c2n1 | -6.3% | -0.6% | nt | -1.9% | 14.6µM* | -6.1%
CC(C)c1ccc2c(c1)NC(c1ccc(F)cc1)=NC(c1cccs1)=N2 | nt | -17.9% | -0.9% | nt | nt | nt
N/C(=N\OC(=O)c1cccs1)c1cccc([N+](=O)[O-])c1 | ? | 3.38µM* | 19.5% | 21.3% | ? | 26.3%
O=C(NCc1ccccc1)C(c1ccco1)N(C(=O)c1ccccn1)c1ccccc1 (stereo not drawn) | -10.6% | 1.7% | nt | -4.3% | -2.6% | -1.2%
CC(=O)c1cccc(OCc2cc(C(=O)NCc3nc(C)c(C)s3)no2)c1 | ? | 16.9µM* | nt | ? | ? | ?
Fc1cccc2sc(Nc3nc4ccccc4s3)nc12 | ? | ? | 10µM* | ? | ? | ?
O=C(Nc1ccc(CN2CCOCC2)cc1)c1ccc(-c2cccc([N+](=O)[O-])c2)o1 | -16.3% | ? | nt | -6.9% | 13µM* | -2.6%
O=C(c1ccco1)N1N=C(c2ccccc2)CC1c1ccc2nccnc2c1 (stereo not drawn) | 3.2% | 16.9µM* | nt | -3.4% | 11.8% | -1.2%
Cc1nc2ccccc2cc1OCc1ccc(Cl)cc1 | -6.4% | ? | -75.5% | -14.2% | ? | -22.7%
COc1ccc2nc(-c3ccco3)c(-c3ccco3)nc2c1 | ? | 2.69µM* | 5.3% | 17.8% | ? | ?
COc1ccc(-n2nnnc2C2CCN(S(=O)(=O)c3ccc(C)cc3)CC2)cc1 | nt | 6.6% | -16.0% | nt | nt | nt
COC(=O)C(Cc1ccc(O)cc1)N1Cc2ccccc2C1=O (stereo not drawn) | ? | 15.1µM* | nt | 3.98µM* | ? | 1.78µM*
Cc1cnc(NC(=O)NCC2CCCC(CNC(=O)Nc3ncc(C)s3)C2)s1 (stereo not drawn) | -22.1% | -18.9% | nt | -2.4% | 20.6µM* | -1.1%
Cc1ccc(NC(=O)CSc2nncn2C)c(C)c1 | nt | 1.3% | 6.9% | nt | nt | nt
Cc1ccc(-c2nsc3c(N4CCC(C(N)=O)CC4)ncnc23)cc1 | ? | 1.51µM* | -15.7% | 1.58µM* | ? | 2.82µM*
Cc1sc(N/N=C/c2cccnc2)nc1-c1ccccc1 | -1.0% | 16.9µM* | ? | -2.3% | -3.8% | 4.2%
CC(C)(C)n1ncc2c(=O)n(Cc3ccccc3)cnc21 | nt | 2.1% | nt | nt | nt | nt
N#C/C(=C\c1ccc(OCc2ccc(Cl)cc2Cl)cc1)c1nc2ccccc2[nH]1 | nt | -6.9% | -1.7% | nt | nt | nt
O=C(OCc1c(-c2ccccc2)ncc2ccccc12)N1CCOCC1 | 5.0% | 2.69µM* | nt | -1.8% | ? | -4.4%
COCCNc1c(-c2cc3ccc(C)c(C)c3[nH]c2=O)nc2ccccn12 | ? | 3.38µM* | nt | 2.51µM* | ? | 0.708µM*
Cc1ccc(NC(=O)c2cc(Cl)nc3ccccc23)cc1 | -0.7% | 1.6% | 4.2% | -6.9% | -8.5% | 2.8%
O=C(Nc1nc(-c2ccccc2)cs1)c1ccc(N2CCOCC2)c([N+](=O)[O-])c1 | -14.2% | ? | -104.8% | -27.1% | 3.66µM* | -27.4%
CCC(C)(C)C1CCc2c(sc(NC(=O)c3ccccc3C(=O)O)c2C#N)C1 (stereo not drawn) | -7.5% | 10.7µM* | nt | -2.6% | ? | 1.0%
CCCNC(=O)Nc1cc(S(=O)(=O)CC)ccc1O | -4.1% | 4.8% | nt | -2.9% | 8.1% | -2.5%
Oc1ccc2ccccc2c1/C=N/n1cnnc1 | 0.3% | -0.9% | 3.9% | -6.1% | 6.4% | 0.4%
Cc1cc(C)cc(C(=O)N2CC(=O)Nc3ccc(C)cc3C2c2ccccc2)c1 (stereo not drawn) | nt | -12.2% | -4.4% | nt | nt | nt
Cc1ccc2nc(NC(=O)COC(=O)c3ccco3)sc2c1 | nt | 13.5µM* | 29.9% | nt | nt | nt
